Measurements as given in PubChem BioAssay (EPA / NIEHS).
The source made the active and inactive calls. Rule for the calls: active = hit-call score of the fitted dose curve at least 0.9, where 1 is the maximum; inactive = score below 0.9.

Experiments:
[1] = APR_HepG2_CellLoss_1hr: Apredica 1-hour HepG2 Assay for Cell Loss (AID 2282668); conditions: high-content imaging;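 note: curves fitted both ways against DMSO so gain or loss of cells counts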
How it was run: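 HepG2 cells were treated for 1 h with compound at 0.39–200 uM, in duplicate, in 0.5% DMSO. After formaldehyde fixation, Hoechst 33342-stained nuclei were imaged on an ArrayScan to count cells. Data were fitted bidirectionally versus DMSO.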

[2] = APR_HepG2_MicrotubuleCSK_1hr: Apredica 1-hour HepG2 Assay for Microtubule CSK Stabilty (AID 2282669); conditions: HepG2 microtubule cytoskeleton imaging, actives raise or lower the signal
How it was run: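 HepG2 cells exposed 1 h to 0.39–200 uM compound (0.5% DMSO, duplicates), then formaldehyde-fixed, permeabilized and immunostained for alpha-tubulin with Hoechst nuclei. Imaged by ArrayScan high-content analysis; bidirectional fit versus DMSO.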

[3] = APR_HepG2_NuclearSize_1hr: Apredica 1-hour HepG2 Assay for Nuclear Size (AID 2282670); conditions: high-content imaging, actives raise or lower the signal
How it was run: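 HepG2 cells dosed 1 hr with 0.39–200 uM compound (0.5% DMSO), formaldehyde-fixed, Hoechst 33342-stained and imaged at 20x; nuclear diameter from nuclear stain, fitted bidirectionally against DMSO.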

[4] = APR_HepG2_MitoMass_1hr: Apredica 1-hour HepG2 Assay for Mitochondrial Mass (AID 2282674); conditions: high-content imaging, actives raise or lower the signal
How it was run: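 HepG2 cells dosed 1 hr with 0.39-200 uM compound (0.5% DMSO), duplicate wells. Mitochondria stained with 250 nM MitoTracker Red CMXRos for 30 min before formaldehyde fixation, imaged at 20x by ArrayScan; bidirectional fit versus DMSO.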

[5] = APR_HepG2_MitoMembPot_1hr: Apredica 1-hour HepG2 Assay for Mitochondrial Membrane Potential (AID 2282675); conditions: imaging, actives raise or lower the signal
How it was run: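 HepG2 cells dosed 1 hour with 0.39–200 uM compound in duplicate, 0.5% DMSO final. MitoTracker Red CMXRos (250 nM, 30 min) loaded before formaldehyde fixation; fluorescence quantified by high-content imaging, bidirectional fitting versus DMSO.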

[6] = APR_HepG2_CellCycleArrest_24hr: Apredica 24-hour HepG2 Assay for Cell Cycle Arrest (AID 2282905); conditions: imaging, actives raise or lower the signal;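 note: cell cycle arrest scored as ratio of 2N to 4N nuclear DNA content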
How it was run: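 HepG2 cells were exposed to compounds at 0.39–200 uM (ten concentrations, duplicate) in 0.5% v/v DMSO for 24 hr. After formaldehyde fixation and Triton permeabilization, Hoechst 33342-stained nuclei were imaged at 20x; DNA content was quantified, with bidirectional fitting against DMSO.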

[7] = APR_HepG2_StressKinase_1hr: Apredica 1-hour HepG2 Assay for Stress Kinase (AID 2282906); conditions: HepG2 stress kinase (phospho-c-Jun) imaging, actives raise or lower the signal
How it was run: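 HepG2 cells dosed 0.39-200 uM (0.5% DMSO) for 1 h, then formaldehyde-fixed. Stress kinase read by phospho-c-Jun immunofluorescence using high-content imaging; bidirectional fit vs DMSO.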

[8] = APR_HepG2_NuclearSize_24hr: Apredica 24-hour HepG2 Assay for Nuclear Size (AID 2282907); conditions: high-content imaging, actives raise or lower the signal
How it was run: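 HepG2 human liver cells were exposed for 24 hr to compounds at 0.39–200 uM (ten concentrations, duplicate) in 0.5% v/v DMSO. They were then formaldehyde-fixed, Triton-permeabilized and Hoechst 33342-stained, and nuclear diameter was imaged at 20x. Bidirectional fits were made against DMSO.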

[9] = APR_HepG2_CellLoss_24hr: Apredica 24-hour HepG2 Assay for Cell Loss (AID 2282908); conditions: high-content imaging;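 for AC50: fit in both directions so a hit may be cell loss or gain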
How it was run: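 Compounds were tested at 0.39–200 uM in duplicate with 0.5% v/v DMSO final. Cells were then fixed in 3.7% formaldehyde, Hoechst 33342 nuclei were imaged at 20x by HCS, and cell number was fitted bidirectionally against DMSO.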

[10] = APR_HepG2_MitoticArrest_24hr: Apredica 24-hour HepG2 Assay for Mitotic Arrest (AID 2282910); conditions: high-content imaging, actives raise or lower the signal
How it was run: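 HepG2 cells, 24 h exposure at 0.39-200 uM (10 concentrations, duplicate, 0.5% DMSO). Fixed, stained for phospho-histone H3 with Hoechst; imaged by high-content microscopy, bidirectional fit versus DMSO.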

[11] = APR_HepG2_MitoMembPot_24hr: Apredica 24-hour HepG2 Assay for Mitochondrial Membrane Potential (AID 2282911); conditions: imaging, actives raise or lower the signal
How it was run: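 HepG2 cells exposed 24 h to 0.39–200 uM compounds in duplicate, 0.5% v/v DMSO final. MitoTracker Red CMXRos 250 nM loaded 30 min before formaldehyde fixation; high-content imaging at 20x, bidirectional fit versus DMSO.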

[12] = APR_HepG2_MitoMass_24hr: Apredica 24-hour HepG2 Assay for Mitochondrial Mass (AID 2282912); conditions: high-content imaging, actives raise or lower the signal
How it was run: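 Human HepG2 liver cells were exposed for 24 hr to compounds at 0.39–200 uM (duplicates, 0.5% v/v DMSO final). They were stained live with 250 nM MitoTracker Red CMXRos for 30 min, fixed in 3.7% formaldehyde, and imaged by HCS fluorescence; signals were fitted bidirectionally against DMSO.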

[13] = APR_HepG2_CellCycleArrest_72hr: Apredica 72-hour HepG2 Assay for Cell Cycle Arrest (AID 2282914); conditions: high-content imaging, actives raise or lower the signal
How it was run: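 HepG2 cells exposed 72 h in duplicate to 0.39–200 uM compound, 0.5% DMSO final. Formaldehyde-fixed, Hoechst 33342-stained nuclei imaged at 20x, six fields per well; DNA content per valid cell quantified by cell-cycle image analysis, bidirectional fit versus DMSO.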

[14] = APR_HepG2_CellLoss_72hr: Apredica 72-hour HepG2 Assay for Cell Loss (AID 2282915); conditions: high-content imaging
How it was run: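 HepG2 cells exposed 72 h to compound at 0.39–200 uM (10 concentrations, duplicate) in 0.5% DMSO. Fixed with 3.7% formaldehyde and Hoechst 33342-stained. Imaged at 20x; nuclear count gives cell number, fitted bidirectionally versus DMSO.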

[15] = APR_HepG2_MitoticArrest_1hr: Apredica 1-hour HepG2 Assay for Mitotic Arrest (AID 2282672); conditions: high-content imaging, actives raise or lower the signal
How it was run: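 HepG2 cells exposed 1 hr to compounds at 0.39–200 uM (0.5% v/v DMSO final), then fixed in 3.7% formaldehyde and immunostained for phospho-histone H3 with Hoechst 33342. Mitotic arrest scored by automated fluorescence imaging, fitted bidirectionally versus DMSO.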

[16] = APR_HepG2_p53Act_24hr: Apredica 24-hour HepG2 Assay for p53 Activation (AID 2282913); conditions: high-content imaging, actives raise or lower the signal;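 note: p53 protein immunofluorescence averaged per cell in HepG2 with Hoechst nuclei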
How it was run: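 HepG2 cells exposed 24 h to compounds at 0.39–200 uM in duplicate, 0.5% v/v DMSO final; fixed, permeabilized, stained with anti-p53 antibody and Hoechst 33342; fluorescence imaging; bidirectional curve fit versus DMSO.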

[17] = APR_HepG2_P-H2AX_1hr: Apredica 1-hour HepG2 Assay for H2AX Phosphorylation (AID 2282673); conditions: high-content imaging, actives raise or lower the signal
How it was run: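 HepG2 dosed 1 hr at 0.39-200 uM (0.5% DMSO final), duplicate. Fixed in 3.7% formaldehyde, Triton permeabilized, immunostained for phospho-histone H2A.x (1:200) with Hoechst 33342; ArrayScan 20x imaging, bidirectional fit vs DMSO.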

[18] = APR_HepG2_p53Act_1hr: Apredica 1-hour HepG2 Assay for p53 Activation (AID 2282671); conditions: high-content imaging, actives raise or lower the signal
How it was run: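 HepG2 cells treated 1 h with compound at 0.39–200 uM (10 concentrations, duplicate) in 0.5% DMSO. Formaldehyde-fixed, permeabilised cells immunostained for p53 with Hoechst 33342; high-content imaging, bidirectional fit versus DMSO.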

[19] = APR_HepG2_MicrotubuleCSK_24hr: Apredica 24-hour HepG2 Assay for Microtubule CSK Stabilty (AID 2282909); conditions: HepG2 microtubule cytoskeleton imaging, actives raise or lower the signal
How it was run: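 HepG2 cells exposed 24 h to compounds at 0.39–200 uM (duplicate, 0.5% v/v DMSO final), then fixed, permeabilized and immunostained for alpha-tubulin with Hoechst 33342. Cytoskeleton imaged at 20x; bidirectional fit versus DMSO baseline.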

Measured: AC50

CCCSP(=O)(OCC)SCCC
inactive: [1] | [2] | [3] | [4] | [5] | [6] | [7] | [8] | [9] | [10] | [11] | [12] | [13] | [14]

CC(C)=CC1C(C(=O)OCN2C(=O)C3=C(CCCC3)C2=O)C1(C)C (configuration not stated)
inactive: [1] | [2] | [3] | [15] | [4] | [5] | [6] | [7] | [8] | [10] | [11] | [12] | [16] | [13]
active: [9] 109 µM | [14] 100 µM

CC(C)[C@H](C(=O)O[C@H](C#N)c1cccc(Oc2ccccc2)c1)c1ccc(Cl)cc1
inactive: [1] | [2] | [3] | [15] | [4] | [6] | [7] | [8] | [9] | [10] | [11] | [12] | [16] | [13] | [14]

CCOP(=O)(SC(C)CC)N1CCSC1=O (configuration not stated)
inactive: [1] | [2] | [3] | [17] | [4] | [5] | [6] | [7] | [8] | [9] | [10] | [12] | [13] | [14]

COc1cc(OC)nc(Sc2cccc(Cl)c2C(=O)O)n1
inactive: [1] | [2] | [3] | [18] | [15] | [4] | [5] | [6] | [7] | [8] | [9] | [10] | [12] | [16] | [13] | [14]

C#CC(C)(C)NC(=O)c1cc(Cl)cc(Cl)c1
active: [14] 69.1 µM
inactive: [1] | [2] | [3] | [15] | [17] | [4] | [6] | [7] | [8] | [9] | [10] | [11] | [12] | [16] | [13]

CNC(=O)ON=C(SC)C(=O)N(C)C
inactive: [1] | [2] | [3] | [17] | [4] | [6] | [7] | [8] | [9] | [19] | [10] | [11] | [12] | [16] | [13]
active: [14] 100 µM
